Values joined by “and” are separate entries in the source; they are usually repeats but may differ in a detail not shown here. Identical values can stand only once. Compounds without any hit were thinned out: in the full panel of roughly 83,000, 20% have a hit.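 Results are percent growth after 48 hours of single-concentration exposure. 100 means growth as in untreated cells, lower positive values show inhibition; negative values down to -100 show cell death.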 Unmarked numbers belong to inactive results. Active and inactive are the calls of the source. The calls were made as follows: active = growth percent below 10; inactive = the rest.

Among the data in PubChem BioAssay (NCI) are growth values, retold here.

The test system of this experiment is MDA-MB-468 breast. In words: NCI-60 one-dose screen, 48 h (100 = growth as untreated, 0 = no growth, -100 = all killed). To be noted: 10 µM unless noted.
Consider `Cc1cc(C(=O)Nc2ccc3cc(CN4CCOCC4)ccc3n2)c(C)n1-c1ccccc1`, for which the growth was 26.7%. `COc1ccc(-n2ncn(CCCCCCn3cnn(-c4ccc(OC)cc4)c3=O)c2=O)cc1`: the growth was 84.8%.

Turning to `O=C(N/N=C/c1cccc(O)c1O)c1ccccc1`, the growth was -12.6% (active). On to `COc1cc(-c2csc(NC(=O)Nc3cc(Cl)cc(Cl)c3)n2)cc(OC)c1OC`, for which the growth was -6.75% (active). In the case of `CN1CCN(c2ccc(Nc3nc(NCCCNS(=O)(=O)c4ccc(C(F)(F)F)cc4)c4sccc4n3)cc2)CC1`, the growth is -80.9% (active). Consider `NC(N)=Nc1nc2ccccc2o1`, for which the growth was 106%. As for `Cc1cc(Nc2nc(N3CCNCC3)nc3ccccc23)n[nH]1`, the growth is 76.6%.

In the case of `CCCn1cnc2c1c(=O)n(CCCCC(C)=O)c(=O)n2C`, the growth is 107%. For `CNC(=O)c1cc(Oc2ccc3nc(NC(=O)Nc4cc(C(F)(F)F)cc(C(F)(F)F)c4)sc3c2)ccn1` the value was -31.1% (active). On to `CCOC(=O)C1=C(NC)OCC1=O`, for which the growth is 90.7%. Take `COC(=O)Nc1nc2ccc(C3(c4ccc(F)cc4)OCCO3)cc2[nH]1`: the growth is 23.3%.

With `O=Cc1c[nH]c2ccc(NC(=O)OCc3ccccc3)cc12`, the growth was 109%. Consider `Nc1ccccc1-c1ccn[nH]1`, for which the growth was 101%. With `CC(=O)Nc1ccc(S(N)(=O)=O)cc1`, the growth was 100% and 97.2%.

Take `Cc1nc(/N=C(\N)NC(=O)Nc2cccc([N+](=O)[O-])c2)sc1C`: the growth is 11.6%.

Regarding `CCN1C(=O)N(CC)C2C1NC(=S)N2/N=C/C=C/c1ccccc1` (stereo unspecified), the growth is 3.7% (active).
